Assay results: PubChem BioAssay AID1159580 (chemical genetic matrix, 2015)
In all, about 5,500 compounds went through this assay and about 2,000 (36%) were called active. Another 18% or so got no clear call; they are omitted. Cut-off read from the data, not from the text of the source: active = normalized growth mostly below about 0.91 (no sharp cut-off); inconclusive = no clear call, values can overlap the other calls; inactive = mostly above about 0.92. The list shows a part of the results.

Assay: chemical genetic growth profiling, strain panel (AID 1159580);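 note: tested at 20 µM; growth read once vehicle control cultures reached saturation at 30 °C; 1 = growth at the plate median or of vehicle wells; lower values mean less growth of the strain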
Conditions: growth OD

Measured: normalized growth

CCCN(CCC)S(=O)(=O)c1ccc(C(=O)O)cc1
inactive: S. cerevisiae deletion strains, locus YJR075W, strain HOC1, active compounds read low 1 | S. cerevisiae deletion strains, locus YKL009W, strain mrt4, active compounds read low 0.998 | S. cerevisiae deletion strains, locus YKL068W, active compounds read low 0.998 | S. cerevisiae deletion strains, locus YKL085W, strain MDH1 (second series), active compounds read low 1 | S. cerevisiae deletion strains, locus YKL085W, strain MDH1, active compounds read low 1 | S. cerevisiae deletion strains, locus YKL160W, strain elf1, active compounds read low 0.971 | S. cerevisiae deletion strains, locus YKL190W, strain CNB1, active compounds read low 0.983 | S. cerevisiae deletion strains, locus YKR001C, strain vps1, active compounds read low 1.02 | S. cerevisiae deletion strains, locus YKR026C, strain gcn3, active compounds read low 0.988 | S. cerevisiae deletion strains, locus YKR091W, strain srl3, active compounds read low 0.993 | S. cerevisiae deletion strains, locus YLL001W, strain dnm1, active compounds read low 0.952 | S. cerevisiae deletion strains, locus YLL026W, active compounds read low 0.984 | S. cerevisiae deletion strains, locus YLL041C, strain sdh2, active compounds read low 0.992 | S. cerevisiae deletion strains, locus YLR027C, strain aat2, active compounds read low 0.973 | S. cerevisiae deletion strains, locus YLR039C, strain RIC1, active compounds read low 1.02 | S. cerevisiae deletion strains, locus YLR058C, strain SHM2, active compounds read low 1 | S. cerevisiae deletion strains, locus YLR102C, strain apc9, active compounds read low 1 | S. cerevisiae deletion strains, locus YLR113W, strain HOG1, active compounds read low 0.976 | S. cerevisiae deletion strains, locus YLR221C, strain rsa3, active compounds read low 0.995 | S. cerevisiae deletion strains, locus YLR258W, strain gsy2, active compounds read low 0.992 | S. cerevisiae deletion strains, locus YLR262C, strain YPT6 (second series), active compounds read low 0.971 | S. cerevisiae deletion strains, locus YLR262C, strain YPT6, active compounds read low 1.01 | S. cerevisiae deletion strains, locus YLR268W, strain sec22, active compounds read low 1.03 | S. cerevisiae deletion strains, locus YLR320W, strain mms22, active compounds read low 0.99 | S. cerevisiae deletion strains, locus YLR330W, strain CHS5, active compounds read low 0.994 | S. cerevisiae deletion strains, locus YLR342W, strain FKS1 (second series), active compounds read low 0.984 | S. cerevisiae deletion strains, locus YLR342W, strain FKS1, active compounds read low 0.961 | S. cerevisiae deletion strains, locus YLR357W, strain rsc2, active compounds read low 0.951 | S. cerevisiae deletion strains, locus YLR370C, strain arc18, active compounds read low 0.974 | S. cerevisiae deletion strains, locus YLR371W, strain rom2, active compounds read low 1.01 | S. cerevisiae deletion strains, locus YLR384C, strain iki3, active compounds read low 0.983 | S. cerevisiae deletion strains, locus YLR418C, strain cdc73, active compounds read low 1.03 | S. cerevisiae deletion strains, locus YML016C, strain PPZ1, active compounds read low 1 | S. cerevisiae deletion strains, locus YML032C, strain rad52, active compounds read low 1.02 | S. cerevisiae deletion strains, locus YML120C, strain ndi1, active compounds read low 0.993 | S. cerevisiae deletion strains, locus YML124C, strain tub3, active compounds read low 1.01 | S. cerevisiae deletion strains, locus YMR058W, strain fet3, active compounds read low 0.991 | S. cerevisiae deletion strains, locus YMR078C, strain ctf18, active compounds read low 1.03 | S. cerevisiae deletion strains, locus YMR125W, strain sto1, active compounds read low 0.983 | S. cerevisiae deletion strains, locus YMR129W, active compounds read low 0.991 | S. cerevisiae deletion strains, locus YMR205C, strain PFK2, active compounds read low 0.984 | S. cerevisiae deletion strains, locus YMR223W, strain ubp8, active compounds read low 0.992 | S. cerevisiae deletion strains, locus YMR231W, strain pep5, active compounds read low 0.986 | S. cerevisiae deletion strains, locus YMR263W, strain SAP30, active compounds read low 1 | S. cerevisiae deletion strains, locus YMR307W, strain GAS1, active compounds read low 1 | S. cerevisiae deletion strains, locus YNL067W, strain RPL9B, active compounds read low 1.01 | S. cerevisiae deletion strains, locus YNL071W, strain lat1, active compounds read low 0.999 | S. cerevisiae deletion strains, locus YNL128W, strain TEP1, active compounds read low 1.01 | S. cerevisiae deletion strains, locus YNL153C, strain GIM3, active compounds read low 1.01 | S. cerevisiae deletion strains, locus YNL183C, strain NPR1, active compounds read low 0.97 | S. cerevisiae deletion strains, locus YNL209W, strain ssb2, active compounds read low 1.01 | S. cerevisiae deletion strains, locus YNL233W, strain BNI4, active compounds read low 0.999 | S. cerevisiae deletion strains, locus YNL248C, strain rpa49, active compounds read low 0.989 | S. cerevisiae deletion strains, locus YNL250W, strain rad50, active compounds read low 1.01 | S. cerevisiae deletion strains, locus YNL271C, strain bni1, active compounds read low 1.01 | S. cerevisiae deletion strains, locus YNL298W, strain CLA4, active compounds read low 1.01 | S. cerevisiae deletion strains, locus YNL307C, strain MCK1, active compounds read low 1.01 | S. cerevisiae deletion strains, locus YNL322C, strain KRE1 (second series), active compounds read low 0.99 | S. cerevisiae deletion strains, locus YNL322C, strain KRE1, active compounds read low 0.997 | S. cerevisiae deletion strains, locus YNR049C, strain mso1, active compounds read low 0.984 | S. cerevisiae deletion strains, locus YNR052C, strain pop2, active compounds read low 1.02 | S. cerevisiae deletion strains, locus YOL006C, strain TOP1, active compounds read low 1.05 | S. cerevisiae deletion strains, locus YOL012C, strain htz1 0.687 | S. cerevisiae deletion strains, locus YOL147C, strain pex11, active compounds read low 1 | S. cerevisiae deletion strains, locus YOR001W, strain rrp6, active compounds read low 0.98 | S. cerevisiae deletion strains, locus YOR061W, strain CKA2, active compounds read low 1 | S. cerevisiae deletion strains, locus YOR069W, strain VPS5, active compounds read low 0.995 | S. cerevisiae deletion strains, locus YOR070C, strain gyp1, active compounds read low 1 | S. cerevisiae deletion strains, locus YOR080W, strain dia2, active compounds read low 0.982 | S. cerevisiae deletion strains, locus YOR083W, strain WHI5, active compounds read low 0.953 | S. cerevisiae deletion strains, locus YOR106W, strain vam3, active compounds read low 0.971 | S. cerevisiae deletion strains, locus YOR136W, strain idh2, active compounds read low 1.02 | S. cerevisiae deletion strains, locus YOR144C, strain elg1, active compounds read low 1.01 | S. cerevisiae deletion strains, locus YOR184W, strain ser1, active compounds read low 1.04 | S. cerevisiae deletion strains, locus YOR231W, strain MKK1, active compounds read low 0.976 | S. cerevisiae deletion strains, locus YOR265W, strain rbl2, active compounds read low 0.992 | S. cerevisiae deletion strains, locus YOR270C, strain vph1, active compounds read low 1 | S. cerevisiae deletion strains, locus YOR290C, strain snf2, active compounds read low 1.01 | S. cerevisiae deletion strains, locus YOR316C, strain cot1, active compounds read low 1.01 | S. cerevisiae deletion strains, locus YPL051W, strain arl3, active compounds read low 0.984 | S. cerevisiae deletion strains, locus YPL055C, strain LGE1, active compounds read low 0.976 | S. cerevisiae deletion strains, locus YPL078C, strain atp4, active compounds read low 0.953 | S. cerevisiae deletion strains, locus YPL106C, strain sse1, active compounds read low 1.01 | S. cerevisiae deletion strains, locus YPL240C, strain hsp82, active compounds read low 0.977 | S. cerevisiae deletion strains, locus YPL241C, strain CIN2, active compounds read low 0.991 | S. cerevisiae deletion strains, locus YPL256C, strain CLN2, active compounds read low 1.04 | S. cerevisiae deletion strains, locus YPR119W, strain clb2, active compounds read low 1.01 | S. cerevisiae deletion strains, locus YPR141C, strain kar3, active compounds read low 1 | S. cerevisiae deletion strains, locus YPR163C, strain tif3, active compounds read low 1.01 | S. cerevisiae deletion strains, locus YPR167C, strain met16, active compounds read low 1.01 | S. cerevisiae deletion strains, strain wtn01, active compounds read low 1.01 | S. cerevisiae strains, strain wild type, active compounds read low 0.99
